Bioassay records: PubChem, National Center for Advancing Translational Sciences (NCATS)
A selection: hits, their analogues and other compounds. The true share with any hit is near 10%.
HPGD inh: qHTS Assay for Inhibitors of HPGD (15-Hydroxyprostaglandin Dehydrogenase); 15-hydroxyprostaglandin dehydrogenase [NAD(+)] (Homo sapiens), P15428; AID 894, 2007; Potency, µM, for inactives: at the highest dose activity change, negative = inhibition, usual class: inhibitors; purified HPGD, NADH fluorescence kinetic, PGE2 substrate; 150,000 compounds, 4.3% hits; active = well fitted inhibition curve with a large enough effect, not every such curve was filed as active; inconclusive = small, poorly fitted or top-dose-only effect, or another doubt; inactive = no such curve, though single readings can be large or run the other way; also: potency is read from the fitted curve at half-maximal effect
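20 nM HPGD preincubated 15 min at room temperature with compound in 50 mM Tris-HCl pH 8, 0.01% Tween 20. Started with 1 mM NAD+ and 30 uM prostaglandin E2; NADH fluorescence (360/450 nm) read 5 times over 30-s intervals, last minus first.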
PNC assembly inh: High Content Assay for Compounds that inhibit the Assembly of the Perinucleolar Compartment; PC3M PTB-GFP, PNC prevalence imaging, 16 h; stronger effect = lower value; activity change (PNC), negative = inhibition, % at 10 µM; 140,000 compounds, 3.1% hits; AID 2417, 2010;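 active = readout at or below -70, meaning at least 70% loss of cells showing the perinucleolar compartment, a nuclear body marking cancer cells; inconclusive = readout between -30 and a set limit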;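 also: plate controls were DMSO wells for no effect and camptothecin positive control wells for full effect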
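PC3M cells stably expressing PTB-GFP, 750–1000 cells/well, treated 16 h at 37 °C with compound (23 nl of library stock), in duplicate. After paraformaldehyde fixation and Hoechst stain, imaged at 20x; PNC prevalence scored by image analysis.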
GLA inh pH 4.5: qHTS Assay for Inhibitors of Human alpha-Galactosidase at pH 4.5; Alpha-galactosidase A (Homo sapiens), P06280; purified enzyme, 4-MU-alpha-Gal fluorescence, pH 4.5; activity change, negative = inhibition, % at 105 µM; 230,000 tested, under 10 active;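 also: 0% = full activity with enzyme and -100% = basal without enzyme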
ALDH1A1 block: qHTS Assay for Inhibitors of Aldehyde Dehydrogenase 1 (ALDH1A1); Purified ALDH1A1, NADH fluorescence, propionaldehyde substrate; Potency, µM (series often up to 75.3 µM), without a hit: at the top dose activity, negative = inhibition, usual class: inhibitors; Aldehyde dehydrogenase 1A1 (Homo sapiens), P00352; AID 1030, 2008; 220,000 compounds, 7.3% hits; active = well fitted inhibition curve with a large enough effect, not every such curve was filed as active; inconclusive = small, poorly fitted or top-dose-only effect, or another doubt; inactive = no such curve, though single readings can be large or run the other way;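 also: potency is read from the fitted curve at half-maximal effect; plate controls were no enzyme wells and a reference inhibitor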
Target sequence (P00352 whole entry, looked up): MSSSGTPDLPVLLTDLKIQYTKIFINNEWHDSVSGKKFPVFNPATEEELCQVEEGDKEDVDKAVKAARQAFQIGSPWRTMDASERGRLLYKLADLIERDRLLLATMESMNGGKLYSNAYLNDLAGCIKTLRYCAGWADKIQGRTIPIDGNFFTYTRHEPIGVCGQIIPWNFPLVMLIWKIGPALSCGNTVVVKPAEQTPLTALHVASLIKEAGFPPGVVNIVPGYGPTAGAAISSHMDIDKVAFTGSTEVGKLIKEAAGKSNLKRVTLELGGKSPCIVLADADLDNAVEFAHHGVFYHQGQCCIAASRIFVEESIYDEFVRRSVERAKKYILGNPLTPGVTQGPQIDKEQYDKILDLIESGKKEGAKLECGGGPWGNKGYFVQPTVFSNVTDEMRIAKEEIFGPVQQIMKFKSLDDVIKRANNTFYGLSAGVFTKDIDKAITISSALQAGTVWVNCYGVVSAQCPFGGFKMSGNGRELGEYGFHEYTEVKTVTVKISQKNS
12-hLO inh: qHTS Assay for Inhibitors of 12-hLO (12-human lipoxygenase). Polyunsaturated fatty acid lipoxygenase ALOX12 (Homo sapiens), P18054. purified 12-hLO, xylenol orange hydroperoxide absorbance. Potency, µM (top dose mostly 57.1 µM), without a hit: at the highest dose activity change, negative = inhibition, actives largely listed as inhibitors. 150,000 compounds, 0.12% hits; also: potency is read from the fitted curve at half-maximal effect; nearly all actives have a fitted effect of over 55% in size
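Hydroperoxide output read as Fe(III)-xylenol orange absorbance, 573-to-405 nm ratio, after 30 min reaction with 40 uM arachidonic acid. Enzyme: 150 nM purified human 12hLO, 15 min compound preincubation; 25 mM Hepes pH 7.0, room temperature.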
GLA spleen mod: qHTS Assay for Inhibitors and Activators of Human alpha-Galactosidase From Spleen Homogenate; human spleen homogenate, 4MU-alpha-Gal fluorescence, 40 min; 240,000 compounds, 0.008% hits; Potency, µM (highest dose often 80 µM), for the others: top-dose activity change, negative = inhibition, actives largely listed as inhibitors;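 also: potency is read from the fitted curve at half-maximal effect; 0% = enzyme with vehicle and -100% = no enzyme basal signal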
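qHTS titration in buffer at pH 5.0. Alpha-galactosidase activity in spleen homogenate was measured via 4-methylumbelliferone release from 1 mM fluorogenic substrate after 40 min at 37C and a pH 10 stop. AC50 came from Hill fits of control-normalized data.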
* marks the source's active call; other numbers are inactive results; u = inconclusive; x = no result shown; [ ] = remark or other dose. Unless noted, calls follow the shape of the dose curve; as a rule, active = well fitted curve in the direction sought with a large enough effect; inconclusive = small, poorly fitted or top-dose-only effect, or another doubt; inactive = no such curve, though single readings can be large; an effect the other way counts as inactive or inconclusive. Unless noted, % is scaled to controls: 0 for no effect and ±100 for the full control effect.

SMILES	HPGD inh	PNC assembly inh	GLA inh pH 4.5	ALDH1A1 block	12-hLO inh	GLA spleen mod
Nc1ccc(N2CCN(c3cccc(Cl)c3)CC2)cc1	-10%	11	10	14µM*	u	0%
Cc1sc2nc(COC(=O)CNC(=O)c3ccc(C(C)(C)C)cc3)[nH]c(=O)c2c1C	-20%	26	0	8.9µM*	-6%	-2%
CCn1nnnc1SCC(=O)N1c2ccccc2Sc2ccccc21	-6%	0	-2	13µM*	0%	8%
CCc1nn2cc(C(=O)c3cc(Cl)ccc3O)cnc2c1-c1ccc(F)cc1	16µM*	-21	-7	-8%	0%	1%
Cc1nc(NCc2ccccc2)c2nc(-c3ccccc3)n(CCN3CCCCC3)c2n1	u	x	-22	u	-11%	3%
S=C1NC(c2cccs2)=CC(c2ccc(Br)cc2)N1 (stereo not drawn)	32µM*	63	-5	0.4µM*	u	-14%
COc1ccc(-n2c(=O)cnc3cnc(Nc4ccccc4)nc32)cc1	-4%	x	x	u	0%	5%
O=C(O)CSc1nc(-c2ccc(Cl)cc2)nc2c1oc1ccccc12	16µM*	-87*	-5	u	7%	-3%
Cc1ccc(S(=O)(=O)/N=C(\CCl)N2CCOCC2)cc1	-17%	24	-7	28µM*	0%	-2%
NNc1nc(-c2ccccc2Cl)nc2sc3c(c12)CCCC3	13µM*	0	-6	u	-4%	0%
CC(C)CN1C(=O)/C(=C/c2cccs2)NC1=S	-22%	10	-13	2µM*	-21%	-5%
O=C(NCc1ccco1)c1cccc2ccccc12	14µM*	-19	5	-7%	-2%	-3%
CCCOc1ccc(N2CC(C(=O)NCCc3ccc(OC)c(OC)c3)CC2=O)cc1 (stereo not drawn)	x	x	-16	7%	x	11%
CC(C)OCC1Cn2c(nc3c2c(=O)n(C)c(=O)n3C)O1 (stereo not drawn)	x	x	1	10%	x	3%
COCC(=O)N1CCC2(CCCN(c3ccc(-c4ccccc4)cc3)C2)CC1	u	x	x	u	-11%	11%
CCc1cc(=O)oc2cc3occ(-c4ccc(OC)c(F)c4)c3cc12	u	-93*	12	-9%	-2%	11%
O=C1CCC(=O)N1c1cccc(OS(=O)(=O)c2ccccc2)c1	-6%	u	2	0.35µM*	2%	1%
Cc1cc2n(n1)SC(Nc1cccc3ccccc13)N2 (stereo not drawn)	-21%	-18	-1	13µM*	u	-6%
Cn1c(=O)c2c(SCC(=O)Nc3nccs3)nc(C3CC3)nc2n(C)c1=O	x	x	-2	x	x	-1%
O=C(O)/C=C\C(=O)Nc1ccc(N2CCN(c3ccc(Cl)c(Cl)c3)CC2)cc1	x	x	1	6.3µM*	x	-1%
Cc1nn(CC(=O)Nc2ccc3c(c2)oc2ccccc23)c(=O)c2ccccc12	x	28	3	-1%	-6%	-13%
Cc1cccc2c(C(=O)Nn3cnnc3)cc(-c3ccccc3Cl)nc12	x	x	-2	4%	x	2%
CNCCOc1ccccc1OC(C)C	x	x	3	4%	x	4%
CCC1(C)NC(=O)N(CC(=O)Nc2sc3c(c2C(=O)OC)CCCCC3)C1=O (stereo not drawn)	-4%	17	5	u	0%	-6%
Cc1cc(-c2ccccc2)c(C#N)c(=S)[nH]1	14µM*	1	0	7.9µM*	-11%	5%
SMILES	HPGD inh	PNC assembly inh	GLA inh pH 4.5	ALDH1A1 block	12-hLO inh	GLA spleen mod
CCOC(=O)N1CCN(C(=O)/C(=C\c2ccc(SC)cc2)NC(=O)c2ccccc2)CC1	x	x	-7	x	x	3%
O=C(Cn1nnc(-c2ccccc2F)n1)NCCc1ccccc1	-25%	-16	5	-9%	2%	-1%
NC(=O)C1=C[C@H](c2csc3ccccc23)C[C@H](OCCCCO)O1	x	x	-8	u	x	2%
CN(C)C(=O)c1ccc(Oc2ccc(C(=O)N(C)C)cc2)cc1	16µM*	27	0	u	0%	-3%
O=C(NCc1cccnc1)/C(=C\c1ccc(-c2ccc(Br)cc2)o1)S(=O)(=O)c1ccccc1	-16%	u	0	3.5µM*	-4%	-6%
CC(C)C(=O)NC(=S)/C=C1/N(C)c2ccccc2C1(C)C	x	x	-9	8.9µM*	x	-5%
C=C[C@H]1CCC=C2C(=O)CCC[C@@H]21	-5%	x	-7	-5%	x	3%
COc1ccc(N=C2C(=O)N3CCCc4cccc2c43)cc1	-20%	37	3	0.035µM*	-2%	3%
O=C(OC[C@@H](O)CO)c1ccccc1Nc1ccnc2cc(Cl)ccc12	-7%	x	-8	6%[20.9 µM]	2%[25.6 µM]	2%[29.1 µM]
COc1ccc2[nH]cc(CCn3ccc(O)c(C/C=C/c4ccccc4)c3=O)c2c1	x	x	4	14µM*	x	-6%
O=[N+]([O-])c1ccccc1/C=N/n1c(C2CCCCC2)n[nH]c1=S	16µM*	19	0	7.1µM*	-19%	3%
CSc1nc(C2CC2)cc(-c2cccs2)c1C#N	u	u	-3	u	3%	9%
CC1SC(c2cccc(Cl)c2)NC1=O (stereo not drawn)	u	-10	6	11µM*	2%	-1%
CCN1C(=O)/C(=C\N(C)C)NC1=S	-9%	10	5	18%	0%	-6%
COCCOCC(O)CN1CCN(c2ccc(C)cc2)CC1 (stereo not drawn)	-3%	1	-2	11µM*	-19%	6%
O=C(CSc1ncccc1C(=O)O)NC1CCCCCCC1	x	x	8	x	x	0%
